PubChem BioAssay AID431 (Sanford-Burnham Center for Chemical Genomics, 2006)
Screen size: about 63,000 compounds; about 1,100 (1.7%) were called active. This excerpt belongs to a sample that is enriched for actives. Potency and affinity values are given separately. Values without a mark were called inactive.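 How the source made its calls: active means compounds whose percent cytotoxicity in the single-dose primary screen, scaled between solvent and toxic-drug controls, exceeds 50; inactive means the rest.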

Test: cytotoxicity in KRAS-transformed pancreatic duct cells, primary screen, cell-based, fluorescence, HTS (AID 431);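 further: 0% = DMSO solvent wells and 100% = doxorubicin-treated wells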
Conditions: HPDE-C7K KRASV12 cells, Alamar Blue viability, 48 h; at 10 µM; active compounds read high

Q: With `CC(C)c1ccc(NC(=O)NC2CCCCC2)cc1` as the molecule, how does the cytotoxicity read?
A: 52.6% (active)

Q: With `Cc1ccc(-c2nnc3n2N=C(c2ccccc2)CS3)cc1` as the molecule, how does the cytotoxicity read?
A: -2.4%

Q: For `COc1ccc(N2CCN(CCCNC(=O)CCCn3c(=O)[nH]c4ccsc4c3=O)CC2)cc1`, which cytotoxicity is on record?
A: 10.4%

Q: Which cytotoxicity does the source give for `CCCNC(=O)Nc1cc(OCC)c(N2CCOCC2)cc1OCC` here?
A: 2.8%

Q: Which cytotoxicity does the source give for `Cc1ccc(Nc2nc(CSc3nnnn3-c3ccccc3)cs2)cc1` here?
A: 39.8%

Q: With `CCCOc1ccc2ccccc2c1/C=N/n1c(C)nnc1-n1nc(C)cc1C` as the molecule, how does the cytotoxicity read?
A: 39.3%

Q: With `COc1ccccc1C1(CC(=O)N2CCOCC2)CCOC(C(C)C)C1` (centres undefined) as the molecule, how does the cytotoxicity read?
A: -15.3%

Q: Which cytotoxicity does the source give for `FC(F)C(F)(F)C(F)(F)C(F)(F)c1cc(-c2ccccc2)n[nH]1` here?
A: 82.9% (active)

Q: Which cytotoxicity does the source give for `CCOc1c(OC)cccc1C1CC(=O)Nc2cc3c(cc21)OCCO3` (centres undefined) here?
A: 8.9%

Q: Which cytotoxicity does the source give for `C=CCN1C(=O)C2C(C(=O)NC)C3C=CC2(O3)C1C(=O)NCc1ccc(OC)cc1` (centres undefined) here?
A: 4.1%

Q: For `Cc1cc2c(=O)n(Cc3ccco3)c(SCC(=O)NCc3ccco3)nc2s1`, which cytotoxicity is on record?
A: -12.9%

Q: With `COC(=O)c1ccc(OC(=O)c2ccccn2)cc1` as the molecule, how does the cytotoxicity read?
A: -2%

Q: With `O=C1CNC(=O)/C1=C\N1CCCCC1` as the molecule, how does the cytotoxicity read?
A: -3.5%

Q: For `CC(C)c1nc2sc3c(SCC(=O)NCc4ccco4)ncnc3c2c2c1CCC2`, which cytotoxicity is on record?
A: 7.4%

Q: For `C=C(c1ccc(O)cc1)c1ccc(O)cc1`, which cytotoxicity is on record?
A: 12.5%

Q: For `COc1ccc(C2C(C#N)=C(SC)NC3=C2C(=O)CC(C)(C)C3)cc1` (centres undefined), which cytotoxicity is on record?
A: -1.7%

Q: For `COc1ccc(C(=O)c2c[nH]c3ccccc23)cc1`, which cytotoxicity is on record?
A: 15.5%

Q: Which cytotoxicity does the source give for `CC1(C)Cc2c(C#N)c(N3CCN(C(=O)c4ccco4)CC3)nc(-c3ccco3)c2CS1` here?
A: 44.2%

Q: With `CC(=O)OCCNc1cc(N2CCN(C)CC2)c2noc3c2c1C(=O)c1ccccc1-3` as the molecule, how does the cytotoxicity read?
A: 16.8%

Q: Which cytotoxicity does the source give for `CC1CN(S(=O)(=O)c2ccc(NC(=O)c3ccco3)cc2)CC(C)O1` (centres undefined) here?
A: -0.1%

Q: Which cytotoxicity does the source give for `Oc1c(CN2CCCCC2)cc(COCc2ccccc2)c2cccnc12` here?
A: 2.2%

Q: For `CC(C)c1ccc(S(=O)(=O)N2CCN(CC(=O)Nc3ccc4c(c3)OCO4)CC2)cc1`, which cytotoxicity is on record?
A: 2.2%

Q: Which cytotoxicity does the source give for `CCOC(=O)c1c(C)oc2c1c(C=NC1CCS(=O)(=O)C1)c(O)c1ccccc12` (centres undefined) here?
A: 23.8%

Q: For `CC1=C(C(=O)OC(C)C)C(c2ccccn2)n2ncnc2N1` (centres undefined), which cytotoxicity is on record?
A: 5.9%

Q: Which cytotoxicity does the source give for `Cn1c(SCc2nc3ccccc3[nH]2)nnc1-c1cccs1` here?
A: -13.1%

Q: For `CC1CCc2c(nc3ncnn3c2N2CCN(c3ccccc3F)CC2)C1` (centres undefined), which cytotoxicity is on record?
A: -5.6%

Q: Which cytotoxicity does the source give for `CC(C)CCN1C(=O)c2ccc(C(=O)NCC3CCCO3)cc2C1=O` (centres undefined) here?
A: -6.8%

Q: Which cytotoxicity does the source give for `CCOC(=O)c1c(C)oc2ccc(NS(=O)(=O)c3ccc4c5c(cccc35)C(=O)N4)cc12` here?
A: 69.9% (active)

Q: With `OC1CCN(Cc2cccc(Oc3ccccc3)c2)CC1` as the molecule, how does the cytotoxicity read?
A: 20.9%

Q: Which cytotoxicity does the source give for `O=C(NCc1ccoc1)c1ccc(NC(=O)c2ccccc2Cl)cc1` here?
A: -12.8%

Q: With `CCOc1cccc(-n2nnnc2-c2ccc(OC)cc2)c1` as the molecule, how does the cytotoxicity read?
A: 52.1% (active)

Q: Which cytotoxicity does the source give for `O=C(Oc1c(Cl)cc(Cl)c2cccnc12)N1CCCCC1` here?
A: 10.8%

Q: Which cytotoxicity does the source give for `COc1ccc(-n2c(NC(=O)c3ccco3)c(C#N)c3nc4ccccc4nc32)cc1` here?
A: 9.7%

Q: For `COc1ccc(NC2C=CS(=O)(=O)C2)c(OC)c1` (centres undefined), which cytotoxicity is on record?
A: 4.8%

Q: Which cytotoxicity does the source give for `CCN(CC)S(=O)(=O)c1ccc(-c2nnc(SCC(=O)Nc3nc(C)cs3)o2)cc1` here?
A: 20.5%

Q: Which cytotoxicity does the source give for `COc1ccc(Cc2nc(-c3ccc(NC(=O)c4cccnc4)cc3)no2)cc1` here?
A: 33.9%

Q: Which cytotoxicity does the source give for `COc1ccc(-c2nc3cc(NC(=O)c4ccc5c(c4)OCO5)ccc3o2)cc1` here?
A: -6.9%

Q: For `Cc1cc(NCCOCCO)n2ncc(-c3ccc(Cl)cc3)c2n1`, which cytotoxicity is on record?
A: 75.4% (active)

Q: Which cytotoxicity does the source give for `O=C(CN1CCCCC1)Nc1ccccc1NC(=O)CN1CCCCC1` here?
A: -8.2%

Q: With `Cc1cc(C)c2nc(-c3ccccn3)cc(C(=O)Nc3cc(C)on3)c2c1` as the molecule, how does the cytotoxicity read?
A: 8.1%

Q: Which cytotoxicity does the source give for `CCOCCCNS(=O)(=O)c1ccc2c(c1)OCCO2` here?
A: 11.2%

Q: Which cytotoxicity does the source give for `CCCc1cc(-c2[nH]ncc2-c2ccc(C(=O)OCC)o2)c(O)cc1O` here?
A: 30.9%

Q: With `CC1(C)C(=O)Nc2ccccc2N1C(=O)CN1C(=O)c2ccccc2C1=O` as the molecule, how does the cytotoxicity read?
A: -3.5%

Q: For `Cc1nnc2sc(-c3cccc(NC(=O)c4ccc(-c5cccc(Cl)c5)o4)c3)nn12`, which cytotoxicity is on record?
A: -2.2%

Q: With `CC(=O)Nc1ccc(N(C(=O)c2cnccn2)C(C(=O)NC2CCCCC2)c2ccc(O)cc2)cc1` (centres undefined) as the molecule, how does the cytotoxicity read?
A: -16.5%

Q: With `O=C(Nc1cccnc1)c1ccc(COc2ccccc2Br)o1` as the molecule, how does the cytotoxicity read?
A: 30.3%

Q: For `OCCOCCN1CCN(C(c2ccccc2)c2ccc(Cl)cc2)CC1` (centres undefined), which cytotoxicity is on record?
A: 26.4%

Q: With `CCN(CC)CCNC(=O)c1c(C)oc2cc(Br)c(OC)cc12` as the molecule, how does the cytotoxicity read?
A: 15.1%

Q: For `CC(=O)NC1(C(F)(F)F)C(=O)Nc2c1c(=O)[nH]c(=O)n2Cc1ccco1` (centres undefined), which cytotoxicity is on record?
A: -16.1%

Q: For `Cc1cc(C)c(NC2=NCC(=O)N2C2CCCCC2)c(C)c1`, which cytotoxicity is on record?
A: -9.5%

Q: With `Cc1ccc(NS(=O)(=O)c2cc(C(=O)N3CCOCC3)ccc2C)cc1C` as the molecule, how does the cytotoxicity read?
A: -4.4%

Q: Which cytotoxicity does the source give for `COc1ccc(-c2[nH]ncc2Oc2ccccc2OC)c(O)c1` here?
A: 42.5%

Q: For `COc1ccc(S(=O)(=O)n2nc(-c3cc(OC)c(OC)c(OC)c3)cc2N)cc1OC`, which cytotoxicity is on record?
A: 5.2%

Q: Which cytotoxicity does the source give for `N#C/C(=C(\O)c1ccco1)c1ccccn1` here?
A: -1.4%

Q: For `COc1cccc(N2CC(O)Cn3c2nc2c3c(=O)n(CCCc3ccccc3)c(=O)n2C)c1` (centres undefined), which cytotoxicity is on record?
A: 7.7%

Q: For `COc1ccccc1NC(C)=O`, which cytotoxicity is on record?
A: -2.1%

Q: With `NS(=O)(=O)c1ccc(S(=O)(=O)NCCc2ccccc2)cc1` as the molecule, how does the cytotoxicity read?
A: -1.8%

Q: Which cytotoxicity does the source give for `COc1ccccc1NC(=O)c1cc2n(n1)C(C(F)(F)F)CC(c1ccc3c(c1)OCO3)N2` (centres undefined) here?
A: 41.8%

Q: For `COC(=O)CSc1nnc(-c2ccccc2OC)o1`, which cytotoxicity is on record?
A: -18.2%

Q: Which cytotoxicity does the source give for `COc1ccccc1NC(=O)CSc1nnc(-c2ccncc2)o1` here?
A: -3.6%

Q: For `COc1ccc(C2C3=C(CC(c4ccco4)CC3=O)Nc3ccccc3N2C(C)=O)cc1` (centres undefined), which cytotoxicity is on record?
A: -5.9%

Q: With `COc1cc(NC(=O)Nc2cccc(Cl)c2)c(OC)cc1NC(=O)CN1CCCCC1` as the molecule, how does the cytotoxicity read?
A: 89.7% (active)

Q: Which cytotoxicity does the source give for `Cc1cc(N2C(=O)C(=O)/C(=C(/O)c3ccccc3)C2c2cccc(Br)c2)no1` (centres undefined) here?
A: 0.9%

Q: Which cytotoxicity does the source give for `COc1ccc(Cl)cc1NC(=O)CN1CCC(n2nnc3cc(F)ccc32)CC1` here?
A: 5.7%

Q: With `Nc1ccc(-c2nc3ccc(-c4nc5ccccc5o4)cc3[nH]2)cc1` as the molecule, how does the cytotoxicity read?
A: 66.5% (active)

Q: With `COc1cc(C(=O)NCc2ccc(-c3nc4ccccc4o3)cc2)cc(OC)c1OC` as the molecule, how does the cytotoxicity read?
A: 2.5%

Q: Which cytotoxicity does the source give for `COc1ccccc1-c1cn(S(=O)(=O)c2ccc(F)cc2)nc1N` here?
A: 2%

Q: With `CCCN(CCC)S(=O)(=O)c1ccc(C(=O)Nc2nnc(-c3cccc(OC)c3)o2)cc1` as the molecule, how does the cytotoxicity read?
A: 62.9% (active)

Q: For `CN(C)c1ccc(-c2nn3c(-c4ccc(Cl)cc4Cl)nnc3s2)cc1`, which cytotoxicity is on record?
A: 50.5% (active)

Q: For `CCS(=O)(=O)CCSc1nc2ccccc2o1`, which cytotoxicity is on record?
A: -13.9%

Q: Which cytotoxicity does the source give for `Cc1cc(C(=O)OCC(=O)N2CC(C)CC(C)C2)c(C)o1` (centres undefined) here?
A: -1%

Q: Which cytotoxicity does the source give for `COc1cc(C(=O)Nc2nc3ccccc3[nH]2)cc(OC)c1OC` here?
A: -19.5%

Q: With `CCOC(=O)C1CCCN(C(=O)c2cc3c(C)nc4ccccc4c3o2)C1` (centres undefined) as the molecule, how does the cytotoxicity read?
A: -14.6%

Q: For `COCCn1nnnc1CN1CCC(NC(=O)c2ccc(Br)cc2)CC1`, which cytotoxicity is on record?
A: -2.4%

Q: With `CN1CCN(Cc2ccc(OCc3ccccc3)cc2)CC1` as the molecule, how does the cytotoxicity read?
A: 33.9%

Q: Which cytotoxicity does the source give for `Cc1cc(C2=CC(C)(c3cc(C)oc3C)Nc3nc(C(F)(F)F)nn32)c(C)o1` (centres undefined) here?
A: 56.2% (active)

Q: For `COc1ccc(N/C=C(\C#N)c2nc3ccccc3n2C)c(OC)c1`, which cytotoxicity is on record?
A: 44.3%

Q: Which cytotoxicity does the source give for `COc1ccccc1N1CCN(Cc2ccc(OC)c(OC)c2OC)CC1` here?
A: -15.5%

Q: Which cytotoxicity does the source give for `COC(=O)c1ccc(CSc2nc3scc(-c4cccs4)c3c(=O)[nH]2)o1` here?
A: 50.4% (active)

Q: Which cytotoxicity does the source give for `O=C1CC(SCc2nc3ccccc3[nH]2)C(=O)N1c1cccc(F)c1` (centres undefined) here?
A: -0.8%

Q: For `CC1(C)c2ssc(=S)c2-c2ccccc2N1C(=O)c1ccco1`, which cytotoxicity is on record?
A: -6.9%

Q: With `OC1C=CSc2nc3ccccc3n21` (centres undefined) as the molecule, how does the cytotoxicity read?
A: -17.8%

Q: With `COc1cccc(C2=NOC(C(=O)NC(C)C)C2)c1` (centres undefined) as the molecule, how does the cytotoxicity read?
A: -9.8%

Q: Which cytotoxicity does the source give for `CC(=O)N1CCN(c2ccc(Nc3nc(C)nc4c3oc3ccccc34)cc2)CC1` here?
A: -3.4%

Q: With `CCOC(=O)C1=C(CS(=O)(=O)c2ccccc2)NC(=O)NC1c1ccccc1OCC` (centres undefined) as the molecule, how does the cytotoxicity read?
A: -3.7%

Q: Which cytotoxicity does the source give for `Cc1ccc(S(=O)(=O)c2c(N)n(/N=C/c3ccco3)c3nc4ccccc4nc23)cc1C` here?
A: 8.5%

Q: For `CCCn1c(NC(=O)c2cccc(S(=O)(=O)N3CCCC3)c2)nc2ccccc21`, which cytotoxicity is on record?
A: 54% (active)

Q: With `Cc1cc(C)cc(NC(=O)c2nnn(Cc3cc(C)ccc3C)c2N)c1` as the molecule, how does the cytotoxicity read?
A: 54.9% (active)

Q: Which cytotoxicity does the source give for `CC1Cc2cc(C3(O)C(=O)c4ccccc4C3=O)ccc2N1` (centres undefined) here?
A: -0.9%

Q: For `CCCCNC(=O)c1c(N)n(/N=C/c2ccccn2)c2nc3ccccc3nc12`, which cytotoxicity is on record?
A: 38.1%

Q: With `C#CC(C)(C)NC(=O)c1ccccc1OC` as the molecule, how does the cytotoxicity read?
A: -11.3%

Q: For `COC(=O)Cc1cc(=O)[nH]c(Nc2nc3ccccc3o2)n1`, which cytotoxicity is on record?
A: 11.4%

Q: Which cytotoxicity does the source give for `COc1ccc(C2=[N+]([O-])C(C)(C)N(O)C2(C)C)cc1` here?
A: -22%

Q: For `O=C(Nc1ccncc1)c1ccc2c(c1)OCCO2`, which cytotoxicity is on record?
A: -6.9%
